Hits are enriched below; roughly 8.2% of the tested compounds scored in any of these assays.
MCF10A rereplic: inducers of DNA re-replication in MCF 10A breast cells; 350,000 compounds, 2.9% hits; Potency, µM (series often up to 46.1 µM), for the others: top-dose activity, positive = re-replication, usual class: activators; AID 624296; MCF 10A DNA re-replication, Hoechst nuclear intensity, 48 h; also: % of control where 0% means no effect; nearly all actives have a fitted effect of over 50% in size
ELG1 DNA repair: blocks ELG1-dependent DNA repair in HEK293T cells; HEK293T ELG1-luciferase reporter, luminescence, 16 h; DNA damage induced by 5-fluorouridine; Potency, µM (top dose mostly 46.1 µM), for inactives: top-dose activity change, negative = inhibition, most hits filed as inhibitors; 330,000 compounds, 2.3% hits; also: % is scaled to controls: 0 for no effect and ±100 for the full control effect; nearly all actives have a fitted effect of over 55% in size
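HEK293T cells expressing luciferase-tagged ELG1 (2,000/well) received 5-Fluorouridine plus compound or DMSO for 16 hr at 37 °C. Luciferase was read by ONE-Glo luminescence after 30 min at room temperature.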
KB-3-1 cytotox: kills parental KB-3-1 adenocarcinoma cells | KB-3-1 viability, CellTiter-Glo ATP luminescence, 72 h | Potency, µM (top dose mostly 46.1 µM), hits mostly cytotoxic | 400,000 compounds, 1.4% hits | AID 1347075; also: % is scaled to controls: 0 for no effect and ±100 for the full control effect; nearly all actives have a fitted effect of over 60% in size
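Viability of parental KB-3-1 cells, measured by CellTiter-Glo luminescence, followed a 72 h incubation at 37 °C with pinned compounds in phenol-red-free DMEM containing 10% FBS.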
SW480 rereplic: induces DNA re-replication in SW480 colon adenocarcinoma cells | AID 624297 | Potency, µM (highest dose often 46.1 µM), inactives show at the top dose re-replication activation, usual class: activators | SW480 DNA re-replication, Hoechst DNA content imaging, 48 h | 340,000 compounds, 1.8% hits; also: % of control where 0% means no effect; nearly all actives have a fitted effect of over 55% in size
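DNA re-replication was detected as more nuclei of elevated Hoechst intensity after 48 hr exposure to compound (23 nL pinned per well of 250 cells).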
KB-V1 MDR tox: KB-V1 MDR subline cytotoxicity; KB-V1 MDR cells viability, CellTiter-Glo, 72 h; Potency, µM (titrated, usually from 46.1 µM), actives largely listed as cytotoxic; 400,000 compounds, 3.4% hits; AID 1347076; also: % is scaled to controls: 0 for no effect and ±100 for the full control effect; nearly all actives have a fitted effect of over 60% in size
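Potencies derive from concentration-effect curves fitted to normalized luminescence (CellTiter-Glo) of KB-V1 cells treated for 72 h at 37 degrees C in phenol-red-free DMEM containing 10% FBS.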
The depositor's hits bear a star; i = inactive; u = inconclusive; x = no result shown; [ ] = dose if it differs, or a comment. Calls follow the shape of the dose curve; as a rule, active = well fitted curve in the direction sought with a large enough effect; inconclusive = small, poorly fitted or top-dose-only effect, or another doubt; inactive = no such curve, though single readings can be large; an effect the other way counts as inactive or inconclusive. Potency is read from the fitted curve at half-maximal effect.

SMILES	MCF10A rereplic	ELG1 DNA repair	KB-3-1 cytotox	SW480 rereplic	KB-V1 MDR tox
CC1=C(C(=O)Nc2cccnc2)C(c2cccc(O)c2)n2nc(SCc3ccccc3)nc2N1 (centres undefined)	x	x	i	x	u
COc1ccc(CNC(=O)C(C)N2CCN(S(=O)(=O)c3ccccc3F)CC2)cc1 (centres undefined)	-2%	-2%	i	-3%	23µM*
CN(Cc1c(C(=O)N/N=C/c2cccc(Cl)c2)nnn1-c1nonc1N)c1ccccc1	2%	10%	i	u	i
COc1cccc(CNc2ccc([N+](=O)[O-])cc2C)c1	1%	10%	i	u	15µM*
CCOc1ccc(NC(=O)N2CCN(Cc3ccc4c(c3)OCO4)CC2)cc1	-3%	-17%	i	-9%	i
CCCc1nc2oc3c(NCCN4CCOCC4)ncnc3c2c2c1CCCC2	4%	u	i	2%	1.8µM*
COc1cccc(CNc2cc(C)nc3nc(-c4ccc(C)cc4)nn23)c1	x	x	i	x	u
O=C(O)CCCCCN1C(=O)/C(=C/c2cn(-c3ccccc3)nc2-c2cccs2)SC1=S	26%	x	i	u	i
O=C(NCCNc1ccc([N+](=O)[O-])cc1C(F)(F)F)c1ccccc1	-65%	-15%	i	18%	16µM*
CN(C)c1ccc2nc3ccc(=[N+](C)C)cc-3sc2c1	-9%	0.73µM*	u	u	u
COc1ccc(-c2ccc(C)cc2)cc1[C@H]1[C@@H]2C=CCC[C@@]2(C)C(=O)N1Cc1ccccc1	u	-1%	u	u	u
c1ccc(-c2csc3ncnc(NCc4ccccn4)c23)cc1	4%	12µM*	i	0%	u
CCOC(=O)C(C)Oc1cccc2c(=O)n(CC(=O)NCc3ccc(F)cc3)ccc12 (centres undefined)	u	u	1.3µM*	u	1.3µM*
O=c1c2ccccc2c2ccccc2c(=O)n1Nc1ccccc1	x	x	i	x	i
CN(CC(=O)Nc1ccccc1Br)C(=O)c1ccccc1OCc1ccc(Cl)cc1	20%	x	u	6%	5.8µM*
CCCCCCCCCC[n+]1ccc(/C=C/c2c(C)[nH]c3ccccc23)cc1	x	x	1.3µM*	x	u
Cc1ccc(CNC(=O)c2cnn3c(C)c(Cc4c(F)cccc4Cl)c(C)nc23)cc1	x	x	i	x	i
CC(=O)c1ccc(N2CCN(S(=O)(=O)c3cc(-c4cc(C)no4)ccc3C(C)C)CC2)cc1	u	u	u	-3%	i
COc1ccc(N2CCOCC2)c(NC(=O)c2cc3ccccc3o2)c1	u	-28%	i	u	12µM*
CCOc1c(Br)cc(CNC2CCCCCCC2)cc1OC	10µM*	-19%	u	u	u
COc1ccc(S(=O)(=O)N2CCN(C(=O)/C=C/c3ccco3)CC2)cc1	0%	-27%	i	-24%	i
CC(C)(C)c1ccc(C(=O)NCCNC(=O)c2ccco2)cc1	-2%	27%	i	-3%	u
O=C(CSc1ccc2nnc(-c3ccc(F)cc3)n2n1)N1CCCc2ccccc21	4%	18µM*	i	-7%	u
CCCCC1CCC(C(=O)N(CCC(C)C)c2c(N)n(CCCC)c(=O)[nH]c2=O)CC1 (centres undefined)	x	x	i	x	i
Cc1nc(N2CCN(c3ccccn3)CC2)c2c(C)c(C(=O)Nc3c(C)cc(Br)cc3C)sc2n1	10%	u	i	u	i
SMILES	MCF10A rereplic	ELG1 DNA repair	KB-3-1 cytotox	SW480 rereplic	KB-V1 MDR tox
Cc1ccccc1OCCN1C(=O)NC2(CCc3ccccc32)C1=O (centres undefined)	-1%	-4%	i	1%	23µM*
COc1ccc(C(=O)CSc2ccc(-c3ccccc3)nn2)cc1	1%	4%	i	-3%	i
Cc1cccn2c(=O)c3cc(C(=O)NCc4ccc(F)cc4)c(=N)n(CC4CCCO4)c3nc12 (centres undefined)	15%	-13%	i	u	i
S=c1[nH]nc(-c2cc(-c3ccccc3)n[nH]2)n1/N=C/C(Br)=C/c1ccccc1	3.3µM*	u	15µM*	u	u
O=S1(=O)CC(N2CCN(CCO)CC2)CN1C1CCCCC1 (centres undefined)	x	x	i	x	i
Cn1cc(O)nc1NC(=O)Nc1cccc(Cl)c1	1%	x	x	-6%	x
